Data published in PubChem BioAssay AID686979 (National Center for Advancing Translational Sciences (NCATS), 2013).
Screen size: about 420,000 compounds; about 50,000 (12%) were called active. Where a call stands in place of a potency, no number is given. Roughly 26% stayed inconclusive and do not appear here. This is one part of a sample in which actives are shown more often than they occur. Calls come from the whole dose curve; as a rule, active = well fitted inhibition curve with a large enough effect; inconclusive = small, poorly fitted or top-dose-only effect; inactive = flat fitted curve, though single readings scatter.

Assay: qHTS for Inhibitors of human tyrosyl-DNA phosphodiesterase 1 (TDP1): qHTS in cells in presence of CPT; note: nearly all actives have a fitted effect of over 55% in size
Details: chicken DT40 Tdp1-/-;hTDP1 cells + 20 nM CPT, ATP luminescence, 48 h; series mostly up to 46.2 µM
Method in brief: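 Chicken DT40 Tdp1-/- cells stably complemented with human TDP1 were seeded at 400 cells/well in medium containing 20 nM camptothecin, exposed to pin-transferred compounds, and grown at 37 °C for at least 48 hr. Viability was read as ATP luminescence.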
Potency is the fitted concentration of half-maximal effect.

| Compound | Potency |
| --- | --- |
| COc1cc(-c2cccnc2)cc2c1OCCN(C(=O)Cc1csc(C)n1)C2 | inactive |
| CN(c1ccccc1)S(=O)(=O)c1ccc2[nH]c(=O)[nH]c2c1 | inactive |
| CC1=C(C(=O)OC2CCCCC2)C(c2cccnc2)n2ncnc2N1 (stereo unspecified) | 14.6 µM (active) |
| CSc1ccccc1NC(=O)Cc1ccc(Br)cc1 | inactive |
| C[C@H]1CN([C@@H](C)CO)C(=O)c2cc(Br)cnc2O[C@H]1CN(C)S(=O)(=O)c1cccs1 | inactive |
| Cc1cc(C)n2nc(C(=O)Nc3cccc(S(=O)(=O)N4CCOCC4)c3)nc2n1 | inactive |
| CCC(=O)N1CCCc2ccccc21 | inactive |
| Cc1ccc(-n2nc3c(=O)n(C(C)C(=O)NCc4ccc5c(c4)OCO5)nc(C)c3c2C)cc1 (stereo unspecified) | 18.4 µM (active) |
| C=C(C)C(=O)O[C@H]1C/C(C)=C\C(=O)/C=C(\C)[C@H](O)[C@@H]2OC(=O)C(=C)[C@@H]21 | 0.58 µM (active) |
| Cc1ccccc1NC(=O)CSc1ccc2nnc(-c3ccccn3)n2n1 | inactive |
| Cc1csc(NC(=O)CSc2nnc(-c3cccnc3)o2)n1 | inactive |
| O=S(=O)(c1ccc(-c2ccno2)s1)N1CCCCC1 | inactive |
| CCc1ccc(NC(=O)CC2C(=O)NCCN2C(=S)Nc2ccccc2)cc1 (stereo unspecified) | inactive |
| O=C(/C=C/Sc1ncn[nH]1)c1ccc(Cl)cc1 | 2.31 µM (active) |
| CC1CN(C(=O)COC(=O)c2cccc(NS(=O)(=O)c3ccccc3)c2)CC(C)O1 (stereo unspecified) | inactive |
| Cc1ccccc1S(=O)(=O)N1[C@@H](c2cccc(Cl)c2)C(C(=O)OC(C)(C)C)=CC[C@H]1c1ccc(Cl)cc1 | 20.6 µM (active) |
| O=C(Nc1cccc2ccccc12)NC1CC1 | inactive |
| Cc1ccc(NC(=O)c2oc3ccccc3c2NC(=O)Cc2cccs2)cc1 | inactive |
| O=C(O)/C=C/c1cn(Cc2ccccc2)nc1-c1cccs1 | inactive |
| CCN(CC)S(=O)(=O)c1ccc(OC(C)C)c(N)c1 | inactive |
| C[C@@H](C(=O)N1CCNCC1)n1cc(CCC(=O)O)nn1 | inactive |
| C=C1CCN([C@H](C(=O)NCc2cc(OC)c(OC)c(OC)c2)C(C)C)S(=O)(=O)c2ccccc21 | inactive |
| CCOC(=O)c1cc(-c2ccc(OC)c(S(=O)(=O)Nc3ccc(OC)cc3OC)c2)on1 | inactive |
| COC(=O)c1cccc(N2C(=O)C3C4C=CC(CC4)C3C2=O)c1 (stereo unspecified) | inactive |
| COc1ccc(CNC(=O)c2ccc(NS(=O)(=O)c3ccc4[nH]c(=O)[nH]c4c3)cc2)cc1OC | inactive |
| COc1ccccc1CCNC(=O)C1CCN(C(=O)/C=C/c2ccccc2)CC1 | inactive |

| Compound | Potency |
| --- | --- |
| CCOC(=O)C1(Cc2cccc(OC)c2)CCCN(S(=O)(=O)c2cccnc2)C1 (stereo unspecified) | inactive |
| CCN(C(=O)Cn1cnc2sc(C)c(S(=O)(=O)N3CCN(c4ncccn4)CC3)c2c1=O)c1ccccc1F | inactive |
| CCOC(=O)c1ccc(NC(=O)c2cc(=O)[nH]c3ccccc23)cc1 | inactive |
| O=C(O)CCc1cccnc1 | inactive |
| CN(C)S(=O)(=O)c1ccc(N2CCCC2)c(C(=O)Nc2cccc(F)c2)c1 | inactive |
| CC(=O)CC(CC(=O)NC1CCCCC1)c1ccccc1 (stereo unspecified) | inactive |
| CC(C)c1cc(CN2CCOCC2)cc(C(C)C)c1O | inactive |
| Cc1ccc(NC(=O)Cn2sc3ccccc3c2=O)cc1 | 4.61 µM (active) |
| COc1ccccc1CN1CCC(CNC(=O)c2cnn(-c3cccc(Cl)c3)c2C2CCN(C(=O)OC(C)(C)C)CC2)CC1 | 7.31 µM (active) |
| O=c1oc2ccccc2c(NC2CCCCC2)c1NS(=O)(=O)c1ccc(Cl)cc1 | inactive |
| CCOc1ccc(C(=O)N2CCN(CCc3ccccn3)CC2)cc1 | inactive |
| CC(=O)c1ccc(NC(=O)c2cc(-c3cccs3)on2)cc1 | inactive |
| CCOC(=O)C1=C(O)/C(=C/c2ccc(OCC(=O)Nc3ccc(C)cc3)cc2)N=C1C | inactive |
| COc1cc(NC(=O)COc2ccccc2Cl)ccc1NC(=O)C(C)C | inactive |
| O=C1c2ccccc2C(=O)N1CCC(O)C[N+](=O)[O-] (stereo unspecified) | inactive |
| O=C1CC[C@@H](C(=O)N2CSC[C@@H]2C(=O)Nc2ccc(C(F)(F)F)cc2)N1 | inactive |
| CC(=O)NC(=S)NNC(=O)c1ccc(Br)cc1 | 6.51 µM (active) |
| COCCNC(=O)c1ccc(N2CCC3(CC2)OCCO3)c([N+](=O)[O-])c1 | inactive |
| O=C(O)c1ccccc1-c1cccc2nncn12 | inactive |
| Cc1ccc(Cl)cc1NC(=O)CSc1nccn1C | inactive |
| CN1CCN(C(=O)/C(=C\c2ccc3c(c2)OCO3)NC(=O)c2cccs2)CC1 | inactive |
| O=C1C=CN2CCCC2CC1 (stereo unspecified) | 16.4 µM (active) |
| CCc1nonc1NC(=O)c1oc2ccc(Cl)cc2c1C | inactive |
| COc1cccc(OCc2nnc3n2N=C(c2ccccc2)C(CC(=O)O)S3)c1 (stereo unspecified) | inactive |
| Cc1oc(C)c2c(=O)cc(-c3ccc4c(c3)OCO4)cc(OC(=O)c3ccc(Cl)cc3)c12 | 20.6 µM (active) |
| O=C(NNC(=O)c1ccccc1[N+](=O)[O-])Nc1ccccc1C(F)(F)F | inactive |

| Compound | Potency |
| --- | --- |
| CC(=O)N(CC(O)CO)c1c(I)c(C(=O)NCC(O)CO)c(I)c(C(=O)NCC(O)CO)c1I (stereo unspecified) | inactive |
| COc1ccccc1C(=O)Nc1ccc(Nc2ccccc2)cc1 | inactive |
| O=C(Oc1cccnc1)c1cc2ccccc2oc1=O | inactive |
| Cc1c(C(=O)OCC(=O)N2CCCC2=O)oc2ccccc12 | inactive |
| Cc1nc2ccccc2nc(=O)c1NNc1ccc([N+](=O)[O-])cc1 | inactive |
| CN1c2ccc([N+](=O)[O-])cc2C(C)(C)C12C=Cc1cc(C(=O)O)ccc1O2 (stereo unspecified) | inactive |
| CCN1CCC(O)(/C=C/c2ccc(C)cc2)C(C(=O)/C=C/c2ccc(C)cc2)C1 (stereo unspecified) | 3.66 µM (active) |
| CN(c1ccccn1)c1ncnc2[nH]ncc12 | inactive |
| Cc1cc(CNC(=O)C2CCC(=O)N(CCc3ccc(Cl)cc3)C2)no1 (stereo unspecified) | inactive |
| OC(CN=c1sc2ccccc2n1CC(O)COc1ccccc1)COc1ccccc1 (stereo unspecified) | 25.9 µM (active) |
| Cc1cccc(CSc2nnc(C)c(=O)n2N)c1 | inactive |
| COCCCNC(=O)CCc1nc2cccnc2n1Cc1ccc(OC)cc1 | inactive |
| O=P(O)(O)OC[C@H](O)CO | inactive |
| OCCn1c(-c2ccccc2)csc1=Nc1ccccc1 | 25.9 µM (active) |
| CCOC(=O)c1cnc2[nH]c3ccccc3n2c1=O | inactive |
| CN(CCc1ccccc1)C(=O)c1cccc(NC(=O)Cc2cccc(NC(=O)C3CCCN(C(=O)CCc4ccccc4)C3)c2)c1 (stereo unspecified) | 14.6 µM (active) |
| O=C(c1cc2cc(Br)cc(Br)c2oc1=O)N1CCOCC1 | inactive |
| O=C(c1cccc(S(=O)(=O)Nc2ccccc2Cl)c1)N1CCN(C(=O)c2ccco2)CC1 | inactive |
| COc1ccc(Nc2nc(NCc3ccco3)nc(N/N=C/c3ccccc3Cl)n2)cc1 | 20.6 µM (active) |
| CCOC(=O)C1=C(c2ccccc2)O/C(=C(/C(=O)OC)C(F)(F)F)S1 | inactive |
| CCn1c(SCC(=O)Nc2ccc3c(c2)OCCO3)nnc1C(C)C | inactive |
| CCOC(=O)c1c(C)[nH]c(CCC(=O)NCCCN2CCN(c3cc(C)ccc3C)CC2)c1C | 4.61 µM (active) |
| O=C(c1ccco1)n1nc(-c2ccc(Cl)cc2)nc1NCc1ccccc1 | 18.4 µM (active) |
| O=C(c1ccc2c(c1)OCO2)N1CCOCC1 | inactive |
| Cc1cccc(N(C)C(=O)CS(=O)(=O)c2cccc3nsnc23)c1 | inactive |
| O=S(=O)(Nc1ccc2ccccc2c1)N1CCCCC1 | inactive |

| Compound | Potency |
| --- | --- |
| CCCCCN(C(=O)CCC(=O)OCC(=O)NC1CCC(C)CC1)c1c(N)n(CCCC)c(=O)[nH]c1=O (stereo unspecified) | inactive |
| CC(=O)Nc1ccc(NC(=S)NC(=O)/C=C/c2ccccc2)cc1 | inactive |
| O=C1C(Cc2ccc(O)cc2)NC(=S)N1Cc1ccccc1 (stereo unspecified) | inactive |
| O=C1CCC(C(=O)N2CCCCO2)CN1Cc1cccc(C(F)(F)F)c1 (stereo unspecified) | inactive |
| CC(C)c1c(C(=O)N/N=C/c2ccccc2C(=O)O)nnn1-c1nonc1N | inactive |
| O=C(NC1CCCC1)C(c1c(F)cccc1Cl)N(C(=O)c1csnn1)C1CC1 (stereo unspecified) | inactive |
| Cc1c(NC(=O)C(C)OC(=O)c2ccccc2O)c(=O)n(-c2ccccc2)n1C (stereo unspecified) | inactive |
| O=C(Cn1c2[n+](c3ccc(C(F)(F)F)cc31)CCCCC2)Nc1c(F)cccc1F | inactive |
| CCn1c(NC(=O)c2ccccc2)c(-c2cccs2)c(=O)c2ccccc21 | 20.6 µM (active) |
| COCCN(C(=O)CCC(=O)Nc1nccs1)C(C(=O)NCCC(C)C)c1ccc(F)cc1 (stereo unspecified) | inactive |
| CCCC(O)(c1ccc(OC)cc1)C(CN(C)C)c1ccccc1 (stereo unspecified) | inactive |
| CN(C)c1nc(=Nc2cccc(Cl)c2)ss1 | 0.206 µM (active) |
| O=C(COC(=O)CCc1nc2ccccc2c(=O)[nH]1)Nc1ccc(N2CCOCC2)cc1 | inactive |
| CCNS(=O)(=O)c1ccc(CCC(=O)N2CCN(c3ccc(OC)cc3)CC2)cc1 | inactive |
| CN(C(=N)N)c1ccc(/C=C2\C=Cc3ccccc32)cc1 | 5.01 µM (active) |
| CC1CC(C)CN(C(=O)C2CC(=O)N(c3ccc(F)cc3)C2)C1 (stereo unspecified) | inactive |
| Cc1nn(CC(=O)NCCc2ccccc2)c(=O)c2cc3occc3n12 | inactive |
| COc1ccc(CCNC(=O)c2c(C)nn(-c3ccccc3)c2Cl)cc1 | inactive |
| COc1cc(/C=C(\C#N)c2nc3ccccc3[nH]2)ccc1O | 25.9 µM (active) |
| O=c1[nH]c2ccccc2n2c(-c3ccccc3)nnc12 | 20.6 µM (active) |
| NNC(=O)c1ccc(COCC(F)(F)C(F)F)cc1 | inactive |
| CNC(=O)COC(=O)c1cc(-c2ccc(OC)cc2)nc2ccccc12 | inactive |
| Nc1ccc(C(=O)OCC(=O)NC2CCS(=O)(=O)C2)cc1[N+](=O)[O-] (stereo unspecified) | inactive |
